# HEK cytotox = HEK 293 cell cytotoxicity; Potency, µM (doses to about 115 µM), for inactives: at the top dose activity change, negative = cytotoxicity, actives largely listed as inhibitors; 94,000 tested, 6.6% active; HEK 293 viability, ATP luminescence (CellTiter-Glo), 48-72 h; also: % is scaled to controls: 0 for no effect and ±100 for the full control effect; nearly all actives have a fitted effect of over 60% in size
#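 Read-out: CellTiter-Glo ATP luminescence. Cells: HEK 293, 250 cells/well. Exposure: 48 or 72 hr, 37 degree Celsius.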
# NIH3T3 tox = NIH 3T3 cell cytotoxicity | NIH 3T3 viability, CellTiter-Glo ATP luminescence, 48-72 h | Potency, µM (top dose mostly 96.7 µM), without a hit: top-dose activity change, negative = cytotoxicity, hits mostly inhibitors | 94,000 tested, 4.3% active; also: % is scaled to controls: 0 for no effect and ±100 for the full control effect; nearly all actives have a fitted effect of over 55% in size
#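 Cells were seeded at 400 per well, treated with pin-transferred compound, and kept 48 or 72 hr at 37 °C before CellTiter-Glo addition and luminescence imaging of cellular ATP.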
# GPT2 inh = GPT2 alanine aminotransferase inhibition. Recombinant GPT2, coupled pyruvate oxidase/HRP Amplex Red fluorescence. Potency, µM (doses to about 57.7 µM), for inactives: top-dose activity change, negative = inhibition, most hits filed as inhibitors. 100,000 tested, 0.25% active; also: % is scaled to controls: 0 for no effect and ±100 for the full control effect; nearly all actives have a fitted effect of over 60% in size
#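 Fluorescence of coupled pyruvate oxidase/HRP/Amplex Red system (50uM Amplex, 30 min, dark) reports pyruvate formed by GPT2. Enzyme reaction: 10ng/uL GPT2, 2mM L-alanine, 250uM a-KG, 30 min room temperature, pH 7.5; 50uM AOA control.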
# hNpr1 antagonist = blocks ANP-stimulated signaling of human Npr1 receptor. P16066. HEK293 hNpr1 GloSensor cGMP, ANP-stimulated luminescence. Potency, µM (doses to about 46.3 µM), inactives show top-dose activity change, negative = inhibition, hits mostly inhibitors. 76,000 tested, 1.6% active; calls by dose curve; also: % is scaled to controls: 0 for no effect and ±100 for the full control effect; nearly all actives have a fitted effect of over 60% in size
#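 HEK293 cells stably expressing human Npr1 and cGMP GloSensor pGS-40F, loaded 2 h with 2% GloSensor reagent, given compound 30 min at room temperature. Luminescence read before and 20 min after 0.1 nM hNppA.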
# FLuc inh-1 = blocks purified firefly luciferase enzyme activity; P08659; purified P. pyralis luciferase, luminescence, biochemical; Potency, µM (top dose mostly 115 µM), actives largely listed as inhibitors; 76,000 tested, 2.5% active; also: % is scaled to controls: 0 for no effect and ±100 for the full control effect; nearly all actives have a fitted effect of over 65% in size
# Target sequence (P08659 whole entry, looked up): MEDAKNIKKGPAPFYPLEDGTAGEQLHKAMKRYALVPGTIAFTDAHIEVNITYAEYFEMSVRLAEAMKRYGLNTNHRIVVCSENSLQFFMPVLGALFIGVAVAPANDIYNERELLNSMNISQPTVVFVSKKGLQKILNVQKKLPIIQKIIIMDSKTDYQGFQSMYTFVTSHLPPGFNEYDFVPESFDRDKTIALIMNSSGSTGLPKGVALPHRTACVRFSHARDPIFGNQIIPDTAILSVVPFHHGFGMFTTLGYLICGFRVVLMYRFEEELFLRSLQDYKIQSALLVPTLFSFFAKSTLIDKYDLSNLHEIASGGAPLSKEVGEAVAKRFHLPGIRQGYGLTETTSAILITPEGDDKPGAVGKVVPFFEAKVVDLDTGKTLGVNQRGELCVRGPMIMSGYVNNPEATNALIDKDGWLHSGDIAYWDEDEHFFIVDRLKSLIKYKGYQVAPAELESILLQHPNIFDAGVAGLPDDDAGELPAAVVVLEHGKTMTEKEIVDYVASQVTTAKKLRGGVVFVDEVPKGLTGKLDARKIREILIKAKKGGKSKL
#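 Purified P. pyralis luciferase (10nM final) in 50mM Tris acetate pH 7.5, 10mM Mg acetate, 0.01% Tween-20, 0.05% BSA with 10uM D-luciferin and 10uM ATP. Compounds titrated qHTS. Luminescence imaged on CCD.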
# FLuc SDR -ATP = binders stabilizing firefly luciferase, without ATP | shares compounds with FLuc inh-1 | Purified FLuc-C-HiBiT, Nano-Glo HiBiT luminescence, no ATP | Potency, µM (highest dose often 32.7 µM), inactives show at the highest dose activation (signal gain), hits mostly activators | 1,300 tested, 7.8% active; also: nearly all actives have a fitted effect of over 55% in size
# FLuc SDR ATP = stabilizes firefly luciferase with ATP present | shares compounds with FLuc inh-1 | purified FLuc-C-HiBiT + ATP, HiBiT complementation luminescence | Potency, µM (series often up to 32.7 µM), for the others: at the top dose activation (gain of signal), usual class: activators | 1,300 tested, 8.7% active | AID 1963319;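 also: signal reports ligand binding via conformational change of the enzyme rather than luciferase catalysis; % of control where 0% means no effect; nearly all actives have a fitted effect of over 55% in size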
# FLuc inh-2 = firefly luciferase enzyme inhibition; shares compounds with FLuc inh-1; purified FLuc-C-HiBiT enzyme, luciferin luminescence; Potency, µM (highest dose often 32.7 µM), without a hit: at the highest dose activity change, negative = inhibition, hits mostly inhibitors; 1,300 tested, 42% active; also: % is scaled to controls: 0 for no effect and ±100 for the full control effect; nearly all actives have a fitted effect of over 70% in size
# Numbers without * were called inactive; i = inactive; ? = inconclusive; / = no result given; [ ] = remark or other dose. Compounds with a hit are over-represented: about 10% of the library has one in this group of screens. Unless noted, calls follow the shape of the dose curve; as a rule, active = well fitted curve in the direction sought with a large enough effect; inconclusive = small, poorly fitted or top-dose-only effect, or another doubt; inactive = no such curve, though single readings can be large; an effect the other way counts as inactive or inconclusive. Potency is read from the fitted curve at half-maximal effect.
SMILES,HEK cytotox,NIH3T3 tox,GPT2 inh,hNpr1 antagonist,FLuc inh-1,FLuc SDR -ATP,FLuc SDR ATP,FLuc inh-2
COc1ccc(-c2noc(Nc3ccc(OC)c(OC)c3)n2)cc1,28.2µM*,?,i,-13.9%,7.94µM*,18.6%,12.2%,?
O=C(NCC1CCCN(C(=O)N2CCCC2)C1)c1ccc(-c2ccccc2)cc1 (configuration not stated),?,?,0.1%,-1.9%,7.94µM*,18.6%,11.4%,?
COc1ccc(NC(=O)c2cc3c(=O)[nH]c(C)cn3n2)cc1OC,?,-19.0%,i,0.0%,7.08µM*,?,?,9.89µM*
O=C(Cc1cccc(Cl)c1)N1CCC2(CC1)N(c1ccccc1)C(=O)CS2(=O)=O,-10.7%,-14.5%,3.3%,7.2%,i,/,/,/
COc1ccc2[nH]c(C[C@@H]3C[C@@H](C(C)C)[C@H](CN)C=C3C)nc2n1,?,?,-5.0%[88.5 µM],?,i,/,/,/
COc1ccc(-c2cc3c(cn2)CN(Cc2cccnc2)CCN3)cc1OC,?,-26.5%[138 µM],i,2.1%[70.6 µM],5.62µM*,?,17.1%[49.3 µM],14.3µM*
C=C1CCC2C(C)(C(=O)O)CCCC2(C)C1CCC1=CCOC1=O (configuration not stated),/,/,2.6%[27.3 µM],/,/,/,/,/
CN(C)c1ccc(-c2nc(C3CCOC3)no2)cc1 (configuration not stated),?,-32.8%,-6.8%,?,3.98µM*,24.5%,?,?
CCCc1ccc2oc(C(=O)NCCc3nncn3CC)c(C)c2c1,?,?,0.2%,-15.5%,3.55µM*,13.4%,15.2%,?
Cn1cc(CN2Cc3ccc(C(=O)Nc4ccc(F)cc4)cc3OCC2=O)cn1,?,-25.1%[138 µM],-6.0%[88.5 µM],-5.4%[70.6 µM],i,/,/,/
COc1ccc(CN2CCOc3nc(-c4cc5ccccc5o4)ncc3C2=O)cc1,?,-14.1%[138 µM],-0.6%[88.5 µM],?,3.55µM*,16.0%[49.3 µM],16.4%[49.3 µM],8.05µM*
CCOc1ccc(C(C)NC(=O)C2CCCN(c3cnc4nccnc4c3)C2)cc1 (configuration not stated),?,-12.1%,-8.7%,5.9%,i,/,/,/
Cc1noc([C@@H]2CN(C(=O)c3cccc(C(F)(F)F)c3)C[C@H]2C(N)=O)n1,-22.6%,-20.6%,i,-0.4%,i,/,/,/
CCc1nc(-c2c3n(c(=O)n(CC(=O)Nc4ccc(C)cc4Cl)c2=O)CCCC3)no1,9.0%,-2.6%,-0.5%,-9.6%,i,/,/,/
CC1(C)CN(Cc2cn(Cc3ccccc3)nc2-c2cc3ccccc3o2)CCO1,?,?,?,-2.7%,i,/,/,/
COc1ccccc1CC(=O)N1CCCc2ncc(C(=O)Nc3ccccc3)cc21,?,-22.7%[138 µM],-5.3%[88.5 µM],?,?,/,/,/
CC(=O)c1ccc(NS(=O)(=O)c2cccc(S(=O)(=O)c3ccc(Cl)cc3)c2)cc1,/,/,/,/,/,13.9%,8.6%,-9.9%
CN(C/C=C/c1ccccc1)C(=O)c1ccc(C2CCCNC2)cc1 (configuration not stated),?,?,-1.3%,-15.5%,i,/,/,/
Cc1c(-c2ccc(F)cc2)[nH]c2ccc(CNC(=O)CN3CCOC3=O)cc12,?,?,i,-21.8%,12.6µM*,13.7%,10.5%,?
O=C(NCCC1CCN(C(=O)Nc2cc(F)ccc2F)CC1)c1ccccn1,-17.3%,-33.7%,1.1%,/,/,/,/,/
CC(=O)NC1(C)CN(Cc2ccc(-c3ccc(Oc4ccccc4)cc3)s2)C1,28.2µM*,28.2µM*,-5.0%[88.5 µM],15.8µM*,12.6µM*,12.4%[49.3 µM],10.3%[49.3 µM],?
Cc1nnc2ccc(N3CCCC(NS(C)(=O)=O)C3)nn12 (configuration not stated),3.6%[172 µM],-4.6%[138 µM],/,/,/,/,/,/
Cc1cccc(OCC(=O)Nc2cccc(-c3nc4ccccc4s3)c2)c1,/,/,/,/,/,13.7%,9.7%,?
O=C(Nc1ccc([C@H]2OCC(=O)N(C3CCOCC3)[C@@H]2CO)cc1)c1ccc(C(F)(F)F)cc1,-5.0%,-17.9%,-1.6%,-0.2%,10µM*,?,14.6%,?
C[C@@H]1CN(c2cnc3ccccc3n2)CC[C@@]1(O)C1CCC1,?,?,-4.3%,?,3.98µM*,21.5%,16.7%,?
SMILES,HEK cytotox,NIH3T3 tox,GPT2 inh,hNpr1 antagonist,FLuc inh-1,FLuc SDR -ATP,FLuc SDR ATP,FLuc inh-2
CC(CCn1cccn1)NC(=O)c1csc2nc(-c3ccc(C(F)(F)F)cc3)cn12 (configuration not stated),?,?,-6.0%,-27.2%,12.6µM*,17.2%,12.3%,9.89µM*
Cc1cnc(CC2CCCN(S(=O)(=O)c3cccs3)C2)n1C(C)C (configuration not stated),?,-14.6%,0.4%,/,/,/,/,/
CCn1ncc(NC(=O)Cn2ncc3cc(-c4ccc(C)cc4F)ccc32)n1,-54.4%,-64.9%,?,?,14.1µM*,20.0%,12.5%,?
COCC1(O)CCOC2(CCN(C(=O)c3cccnc3)CC2)C1 (configuration not stated),-3.0%,-5.5%,i,/,/,/,/,/
Cc1ccc(-c2cccc(COc3cnc4c(ccn4CC(=O)O)c3)c2)c(C)c1,/,/,/,/,/,13.6%[49.3 µM],7.3%[49.3 µM],-12.7%[49.3 µM]
O=C(CC1CCOC2(CCN(C(=O)c3cccs3)CC2)C1)N1CCCC1 (configuration not stated),-8.3%,-17.1%,i,/,/,/,/,/
COc1ccc(C(=O)NC2CCCN(c3cc(-c4ccc(Cl)cc4)[nH]n3)C2)cc1OC (configuration not stated),35.5µM*,?,i,-18.8%,3.98µM*,26.0%,13.6%,6.24µM*
COc1ccc(CN(C(=O)c2cc3ccccc3oc2=O)C2CCS(=O)(=O)C2)cc1OC (configuration not stated),/,/,/,/,/,19.6%,?,-16.6%
Cc1cc(Cl)ccc1-n1ncc2c(N3CCCCC3)ncnc21,/,/,/,/,/,31.2%,?,4.42µM*
COc1cccc(-c2nc3cc(NC(=O)c4ccc(F)c(C#N)c4)ccc3s2)c1,/,/,/,/,/,14.6%,11.6%,-6.9%
O=C(O)c1cccc(-c2cc(C(F)(F)F)ccc2Cl)c1,4.9%,i,-8.6%,/,/,/,/,/
Cc1cc(=O)n(CC(=O)Nc2cc(F)ccc2F)c(N2CCc3ccccc3C2)n1,?,?,i,0.8%,i,/,/,/
CC1CCCN(C(=O)c2cc3ccc4cccnc4c3[nH]2)C1 (configuration not stated),/,/,/,/,/,3.94µM*,2.48µM*,0.556µM*
Cc1ccc(CNC(=O)c2cccc3c2CCN3C(=O)c2ccc(F)cc2)o1,?,-14.3%,i,-9.4%,i,/,/,/

# Bioassay records from PubChem.
